In PubChem BioAssay AID1626 (SRMLSC, 2009):
Out of some 220,000 compounds screened, about 2,000 (0.91%) were called active. About 2% were inconclusive and are not listed. No stated cut-off is given here; in the data, inconclusive means inhibition above about 80% without an active follow-up result; inactive means below that; test concentration not stated here. The list is a sample of the results. Results with a measured potency or affinity are listed apart.

Assay: M. tuberculosis H37Rv growth inhibitors, H37Rv strain (AID 1626);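 further: bacteria incubated seven days before Alamar blue readout; 0% = bacteria only wells and 100% = bacteria with antibiotic wells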
Settings: stronger effect = higher value, concentration not given here
With O=C(O)c1cccc(Cn2c(Cl)c(/C=N/NC(=O)c3cccc(O)c3)sc2=O)c1 the inhibition was -13.5% (inactive).
With Cc1ccc(NC(=O)CCC(=O)c2cccs2)c(O)c1 the inhibition was -1.47% (inactive).
In the case of Cc1ccc2nc(-c3ccncc3)cc(-c3ccccc3)c2c1, the inhibition is reported as 9.15% (inactive).
In the case of CCS(=O)(=O)Nc1cccc(-c2ccc3nnc(C)n3n2)c1, the inhibition is reported as -7.2% (inactive).
For Cc1ccc2nc(-c3ccc(NS(C)(=O)=O)cc3)cc(-c3ccccc3)c2c1, the inhibition was 64.5% (inactive).
For CCOC(=O)c1cc(-c2ccccc2)nc2ccc(C)cc12, the inhibition was 29.4% (inactive).
In the case of COC(=O)[C@@H]1CCCN1C(=O)CCc1nnc(C2CCCCC2)o1, the inhibition is reported as 3.78% (inactive).
In the case of COc1ccc(NC(=O)O/N=C2/CCCc3ccc(OC)cc32)cc1, the inhibition is reported as -0.42% (inactive).
For O=S(=O)(Cc1cc(N2CCOCC2)nc(-c2ccccn2)n1)c1ccccc1, the inhibition was 2.59% (inactive).
For Cc1nc(CSc2ccc(Cl)cc2)cc(N2CCOCC2)n1, the inhibition was -2.98% (inactive).
In the case of O=C(Nc1ccc2c(c1)OCO2)c1ccc(S(=O)(=O)N2CCCC2)cc1, the inhibition is reported as -0.32% (inactive).
For CCOc1ccc(NC(=O)c2ccc(CNc3c(N4CCCC4)c(=O)c3=O)cc2)cc1, the inhibition was 67.9% (inactive).
For CC(=O)Oc1c(Cl)cc(Cl)cc1/C=C/c1ccc2ccccc2n1, the inhibition was 21.1% (inactive).
In the case of Fc1cccc(F)c1/C=C/c1ccc2ccccc2n1, the inhibition is reported as 7.53% (inactive).
With CCOc1cc(/C=C/c2ccc3cccc([N+](=O)[O-])c3n2)cc(Cl)c1O the inhibition was 0.72% (inactive).
In the case of Nc1nccc(/C=C/c2c(F)cccc2Cl)n1, the inhibition is reported as 0.04% (inactive).
For Clc1ccccc1OCc1nn[nH]n1, the inhibition was -3.82% (inactive).
For Cn1cc2cccc([N+](=O)[O-])c2n1, the inhibition was -0.35% (inactive).
For O=C(/C=C/c1ccco1)Nc1ccc2c(c1)OCO2, the inhibition was 2.3% (inactive).
For Nc1nc(N2CCN(c3ccc(Cl)cc3)CC2)n[nH]1, the inhibition was 6.82% (inactive).
For CCCCc1ncc(CN2CCCC(C(=O)c3ccc(SC)cc3)C2)[nH]1 (configuration not stated), the inhibition was 1.38% (inactive).
For CSc1ccc(C(=O)C2CCCN(Cc3ccn[nH]3)C2)cc1 (configuration not stated), the inhibition was 2.84% (inactive).
For CCOC(=O)c1cc(-c2ccco2)nc2c1c(C)nn2-c1cccc(Cl)c1, the inhibition was -0.03% (inactive).
In the case of O=C(NCC1CCCCC1)c1cc([N+](=O)[O-])ccc1N1CCOCC1, the inhibition is reported as 6.09% (inactive).
With CC(NC(=O)c1ccccc1Br)c1ccc2c(c1)CCCC2 (configuration not stated) the inhibition was 6.54% (inactive).
For CC(NC(=O)c1ccc(F)cc1)c1ccc2c(c1)CCCC2 (configuration not stated), the inhibition was 1.58% (inactive).
For CCOC(=O)C(CC)Sc1ncnc2c1nnn2-c1ccc(F)cc1 (configuration not stated), the inhibition was 10.4% (inactive).
With CCC(Sc1ncnc2c1nnn2-c1ccc(F)cc1)C(=O)OC (configuration not stated) the inhibition was 66.9% (inactive).
In the case of Cc1cc(C)cc(NC(=O)NCc2c(-c3ccccc3)noc2C)c1, the inhibition is reported as 1.42% (inactive).
With CCOc1ccc(NC(=O)C(CC)NC(=O)c2ccccc2CO)cc1 (configuration not stated) the inhibition was 3.2% (inactive).
With CCOc1ccc(NC(=O)c2ccccc2O)cc1 the inhibition was 6.33% (inactive).
For CN(C)/C=N/c1cc(=O)n(Cc2ccccc2)c(=O)n1C, the inhibition was -11.1% (inactive).
In the case of COc1ccc2oc(=O)c(-c3nc4ccccc4o3)cc2c1, the inhibition is reported as 2.35% (inactive).
For O=c1oc2ccccc2cc1-c1nc2ccccc2o1, the inhibition was 8.96% (inactive).
In the case of O=c1oc2ccc3ccccc3c2cc1-c1nnc(-c2ccccc2)o1, the inhibition is reported as 77.2% (inactive).
With COc1ccc(-c2nnc(-c3cc4c(ccc5ccccc54)oc3=O)o2)cc1 the inhibition was -4.32% (inactive).
With C=CCn1c(-c2ccccc2)nc2nc3ccccc3nc21 the inhibition was 5.61% (inactive).
With CNC(=O)CSc1nnc(-c2ccncc2)n1Cc1ccccc1 the inhibition was -4.15% (inactive).
With CCOC(=O)CSC1=N/C(=C\c2cc(OC)c(OC)c(OC)c2)C(=O)N1C the inhibition was 0.23% (inactive).
For CCC1Oc2ccc(C)cc2N(Cc2cccc(C)c2)C1=O (configuration not stated), the inhibition was 17.5% (inactive).
In the case of CN(Cc1ncc[nH]1)C(=O)c1cc(COc2c(F)cccc2F)on1, the inhibition is reported as 0.91% (inactive).
For O=C(/C=C/c1ccccc1[N+](=O)[O-])N1CCCCC1, the inhibition was 3.44% (inactive).
In the case of Cc1ccc(/C=C/C(=O)N2CC(C)CC(C)C2)o1 (configuration not stated), the inhibition is reported as 15.8% (inactive).
In the case of O=C(/C=C/c1cccs1)N1CCCCC1, the inhibition is reported as 12.9% (inactive).
In the case of CC1CN(C(=O)/C=C/c2ccc([N+](=O)[O-])s2)CC(C)O1 (configuration not stated), the inhibition is reported as 6.46% (inactive).
For CCc1nc2ccccc2n1Cc1ccc(F)cc1, the inhibition was 3.76% (inactive).
For CCOC(=O)N1CCC(NC(=O)Cn2cc3c(n2)CCCC3)CC1, the inhibition was -5.16% (inactive).
In the case of Cc1ccccc1C(C(=O)NC1CCCCC1)N(C(=O)CNC(=O)c1ccco1)c1cccnc1 (configuration not stated), the inhibition is reported as 2.42% (inactive).
For NC1=NCC(O)=C1c1nc2ccccc2[nH]1, the inhibition was 4.96% (inactive).
For COc1ccc(C(=O)/C=C/c2cn(CC(O)CN3CCOCC3)c3ccccc23)cc1 (configuration not stated), the inhibition was 15.2% (inactive).
In the case of Cc1ccc(C(=O)/C=C/c2cn(CC(O)CN3CCOCC3)c3ccccc23)cc1 (configuration not stated), the inhibition is reported as 78.3% (inactive).
For O=C(/C=C/c1cn(CC(O)CN2CCOCC2)c2ccccc12)c1cccs1 (configuration not stated), the inhibition was 4.21% (inactive).
In the case of O=Cc1cn(CC(O)CN2CCCCC2)c2ccccc12 (configuration not stated), the inhibition is reported as -4.08% (inactive).
With CCCCN(C)CC(O)Cn1cc(/C=C/C(=O)c2cccs2)c2ccccc21 (configuration not stated) the inhibition was 32.9% (inactive).
With COc1ccc(C(=O)/C=C/c2cn(CC(O)CN3CCN(C)CC3)c3ccccc23)cc1OC (configuration not stated) the inhibition was -1.8% (inactive).
In the case of C=CCNC(=O)c1ccc(-c2ccc([N+](=O)[O-])cc2)o1, the inhibition is reported as 2.72% (inactive).
For COc1cccc(/C=C2\SC(=S)N(NC(=O)c3ccncc3)C2=O)c1, the inhibition was -9.97% (inactive).
For O=C(NCc1csc(-c2cccs2)n1)Nc1ccc(F)cc1F, the inhibition was -1.75% (inactive).
In the case of Cc1cc(C)n(CC(O)Cn2c3ccc(Cl)cc3c3cc(Cl)ccc32)c(=O)n1 (configuration not stated), the inhibition is reported as 3.67% (inactive).
For OCCNCC(O)Cn1c2ccccc2c2ccccc21 (configuration not stated), the inhibition was 3.13% (inactive).
For OCCn1c(-c2ccccc2)csc1=Nc1ccccc1, the inhibition was 3.23% (inactive).
With CCOc1ccc(N=c2scc(-c3ccc(OC)cc3)n2CCO)cc1 the inhibition was 27.6% (inactive).
For Cc1cc(C)cc(C(=O)NCCCc2ccccc2)c1, the inhibition was -1.21% (inactive).
With CCN(CC)C(=O)C1CCCN(Cc2sccc2C)C1 (configuration not stated) the inhibition was -5.07% (inactive).
In the case of Cc1nc(N)nc(COc2ccccc2)n1, the inhibition is reported as -5.7% (inactive).
For CCc1nc(N2CCC(C)CC2)c2oc3ccccc3c2n1, the inhibition was 21.7% (inactive).
With CCc1nc(N2CCCCC2)c2oc3ccccc3c2n1 the inhibition was 22.4% (inactive).
For O=C(NCCCn1ccnc1)C(=O)NCC(c1cccnc1)N1CCN(c2ccccc2)CC1 (configuration not stated), the inhibition was 0.94% (inactive).
For COC(=O)/C(=N/Nc1ccccc1)N1CCCc2ccccc21, the inhibition was 38.7% (inactive).
In the case of ClC(=C\c1ccccc1)/C=N/N1CCN(c2ccccn2)CC1, the inhibition is reported as -1.5% (inactive).
For O=C(CSc1ccccn1)Nc1ccc2c(c1)OCCO2, the inhibition was -16.3% (inactive).
With CC(=O)Nc1ccc(NC(=O)CSc2ccc([N+](=O)[O-])cn2)cc1 the inhibition was -4.39% (inactive).
In the case of O=C(Nc1nnc(SCc2c(Cl)cccc2Cl)s1)c1ccc2ncsc2c1, the inhibition is reported as 29.9% (inactive).
For CSc1ncccc1C(=O)Nc1nnc(C2CC2)s1, the inhibition was 0.73% (inactive).
With CCSc1nnc(NC(=O)c2cccnc2Cl)s1 the inhibition was -8.72% (inactive).
With O=C(Nc1nnc(SCc2ccc(F)cc2)s1)c1cccnc1Cl the inhibition was 7.86% (inactive).
For CCSc1nnc(NC(=O)c2cnccn2)s1, the inhibition was 2.03% (inactive).
With Cc1cnc(C(=O)Nc2nnc(C)s2)cn1 the inhibition was -5.75% (inactive).
In the case of CC(=O)Nc1nnc(SCc2ccc(F)cc2)s1, the inhibition is reported as 1.23% (inactive).
For O=C(Nc1nnc(C2CC2)s1)c1ccncc1, the inhibition was -4.03% (inactive).
For COc1ccc(N2CCN(C(=O)C(C)(C)Oc3ccc(Cl)cc3)CC2)cc1, the inhibition was 10.8% (inactive).
With CCCCn1c(/C=C/c2ccco2)nc2ccccc21 the inhibition was -4.08% (inactive).
With CN(CCC(=O)Nc1ccc2c(c1)OCO2)Cc1ccccc1 the inhibition was -7.11% (inactive).
In the case of Cc1cccc(S(=O)(=O)NNC(=O)Cc2cccn2C)c1, the inhibition is reported as 3.18% (inactive).
With COc1ccccc1NC(=O)COc1ccc(Br)cc1CNCCCN1CCOCC1 the inhibition was -1.49% (inactive).
For Oc1ccccc1/C=N/[n+]1ccccc1, the inhibition was -3.35% (inactive).
In the case of CCc1cc(=O)oc2cc(OCC(=O)O)c(Cl)cc12, the inhibition is reported as -5.56% (inactive).
For CCC(=O)Nc1nnc(SCc2ccc(F)cc2)s1, the inhibition was 7.4% (inactive).
In the case of O=C(Nc1nnc(SCc2ccc(F)cc2)s1)c1ccco1, the inhibition is reported as -8.91% (inactive).
For CCCCNC(=O)Nc1ccccc1C(=O)Nc1ccc(OC)cc1, the inhibition was -1.66% (inactive).
With CCc1cccc(NC(=O)C(NC(=O)C2CCCCC2)C(C)C)c1 (configuration not stated) the inhibition was -6.21% (inactive).
In the case of COc1ccc(C)cc1S(=O)(=O)N1c2ccccc2CC1C (configuration not stated), the inhibition is reported as 2.45% (inactive).
For CCOC(=O)c1cnc(-n2nc(C)cc2C)nc1NC, the inhibition was 19.4% (inactive).
With CCOC(=O)c1cnc(-n2nc(C)cc2C)nc1N(C)C the inhibition was 4.9% (inactive).
For CCOC(=O)c1cnc(-n2nc(C)cc2C)nc1Oc1ccc(C#N)cc1, the inhibition was -2.96% (inactive).
In the case of CCOC(=O)c1cnc(-n2nc(C)cc2C)nc1Nc1ccc(O)cc1, the inhibition is reported as 0.145% (inactive).
With CCOC(=O)c1cnc(-n2nc(C)cc2C)nc1Oc1ccc(C(=O)OC)cc1 the inhibition was 8.41% (inactive).
With CCOC(=O)c1cnc(-n2nc(C)cc2C)nc1Nc1cccc(C(=O)O)c1 the inhibition was 7.26% (inactive).
With CCOC(=O)c1cnc(-n2nc(C)cc2C)nc1NNc1nc(C)cc(C)n1 the inhibition was 71.3% (inactive).
For CCOC(=O)c1cnc(-n2nc(C)cc2C)nc1N1CCOCC1, the inhibition was -9.47% (inactive).
With O=C(O)c1cccnc1Br the inhibition was 1.4% (inactive).
In the case of Cc1ccc(/C=N/OC(=O)c2nn(C)cc2Cl)cc1, the inhibition is reported as 11.9% (inactive).
